In PubChem BioAssay (Tox21):
Records with an inconclusive call do not appear. Active and inactive are the calls of the source. Unless noted, calls follow the shape of the dose curve; as a rule, active = well fitted curve in the direction sought with a large enough effect in the repeat runs; inconclusive = weak or mixed curves; inactive = no such curve, though single readings can be large; an effect the other way counts as inactive or inconclusive.

Assays:
[1] = qHTS assay to identify small molecule antagonists of the estrogen related receptor (ERR) signaling pathway - cell viability counter screen (AID 1224818);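 also: series mostly up to about 46 µM; viability measured after 17.5 h of compound exposure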
Summary of the method: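 Cytotoxicity counter screen: fluorescence from CellTiter-Fluor, added after 17.5 h compound exposure at 37 C and read 30 min later. ERR cell line seeded at 2,000 cells/well, preincubated 6 h before dosing.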

[2] = qHTS assay to identify small molecule antagonists of the estrogen related receptor (ERR) signaling pathway (AID 1224819;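 also: luminescence from an ERR-driven luciferase reporter measured with One-Glo reagent; series mostly up to about 46 µM; nearly all actives have a fitted effect of over 50% in size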)
Summary of the method: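 LOPAC library screened for antagonism as reduced One-Glo luminescence in ERR reporter cells (2,000/well). Compounds were added after 6 h pre-incubation and left 18 h at 37C; reading followed a 30 min room-temperature reagent step.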

[3] = qHTS assay to identify small molecule agonists of the estrogen related receptor (ERR) signaling pathway (AID 1224820)
Summary of the method: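 An ERR cell line provided by NTP was seeded at 2,000 cells per well and allowed to settle for 6 h before compounds in DMSO were added. After 18 h at 37 C, luciferase activity was measured by One-Glo luminescence.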

[4] = system: estrogen-related receptor alpha (ERRalpha) with PGC-1alpha coactivator, human; experiment: qHTS assay to identify small molecule antagonists of the estrogen related receptor signaling pathway with the pleiotropic PPARgamma coactivator (PGC) (AID 1224821; calls by dose curve;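 also: series mostly up to about 46 µM; lower luminescence signal means antagonism of PGC/ERR signalling; nearly all actives have a fitted effect of over 50% in size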)
Summary of the method: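 A PGC/ERR cell line supplied by NTP is seeded, allowed 6 h at 37 C, and treated with test compounds in DMSO for 18 h. Signal is then measured as luciferase luminescence using One-Glo.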

[5] = qHTS assay to identify small molecule antagonists of the estrogen related receptor signaling pathway with the pleiotropic PPARgamma coactivator (PGC) cell viability counter screen (AID 1224822; also: series mostly up to about 46 µM)
Summary of the method: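 Viability counter-screen read by fluorescence intensity after 30 min with CellTiter-Fluor at 37 C; PGC/ERR reporter cells were exposed to compounds for 17.5 h at 37 C following a 6 h preincubation.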

[6] = qHTS assay to identify small molecule agonists of the estrogen related receptor signaling pathway with the pleiotropic PPARgamma coactivator (PGC) (AID 1224823); also: potency is read from the fitted curve at half-maximal effect
Summary of the method: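 Compounds dissolved in DMSO are added by pin tool to PGC/ERR cells that have settled for 6 h, and incubation continues 18 h at 37 C. Reporter output is measured as One-Glo luminescence.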

Measured: Potency

NCCNS(=O)(=O)c1cccc2c(Cl)cccc12
inactive: all assays above

CC(C)C[C@H](NC(=O)C1OC1C(=O)O)C(=O)NCCCCN=C(N)N (stereo partly drawn)
inactive: all assays above

N=c1c[n+](N2CCOCC2)[n-]o1
not listed: [6]
inactive: all other assays above

OCC1O[C@H](O)C(Cl)C(O)C1O (stereo partly drawn)
inactive: all assays above

NC(=O)c1ccc2[nH]ccc2c1
inactive: all assays above

NC(N)=NC(N)=Nc1ccccc1
inactive: all assays above

NC(CCCP(=O)(O)O)C(=O)O (stereo not drawn)
inactive: all assays above

NCCSSCCN
inactive: all assays above

CC1CCN=C(N)S1 (stereo not drawn)
inactive: all assays above

CC(=O)NCCc1c[nH]c2ccc(O)cc12
inactive: all assays above

N[C@@H](Cc1ccc(O)c(I)c1)C(=O)O
inactive: all assays above

c1ccc2nc(C3=NCCN3)ccc2c1
inactive: all assays above

COc1ccccc1CN[C@@H]1CCCN[C@@H]1c1ccccc1
inactive: all assays above

N[C@H](CO)C(=O)O
inactive: all assays above

NC[C@@H]1O[C@H](c2ccccc2)Cc2c1ccc(O)c2O
inactive: all assays above

N[C@@H](Cc1ccc(F)cc1)C(=O)O
inactive: all assays above

CC(O)C(O)[C@H]1CNc2nc(N)[nH]c(=O)c2N1 (stereo partly drawn)
inactive: all assays above

CS(=O)(=O)c1ccc(-n2nc(C(F)(F)F)cc2-c2ccc(F)cc2)cc1
inactive: all assays above

OC[C@H]1O[C@@H](n2cnc3c(NC4CCCC4)ncnc32)[C@H](O)C1O (stereo partly drawn)
active: [6] 3.1 µM
inactive: all other assays above

CCCCCCCCCC[Si](C)(C)CCC(=O)NC(Cc1ccc(C)cc1)c1ccccc1 (stereo not drawn)
inactive: all assays above

Nc1ccc(-c2nc3ccc(-c4nc5ccc(N)cc5[nH]4)cc3[nH]2)cc1
inactive: all assays above

O=C1NC(=O)/C(=C/c2ccc(-c3ccc(F)cc3O)o2)S1
inactive: all assays above

N=c1ccn2c(n1)O[C@H]1C(O)[C@@H](CO)O[C@H]12 (stereo partly drawn)
inactive: all assays above

COc1cc2c(CCNC(C)=O)c[nH]c2cc1Cl
inactive: all assays above

NCCC1CCCC(CCN)N1 (stereo not drawn)
inactive: all assays above

COc1ccccc1N1CCN(CCCCN2C(=O)c3ccccc3C2=O)CC1
inactive: all assays above

NCCCCNCCCN
inactive: all assays above

CC1CNCCN1S(=O)(=O)c1cccc2cnccc12 (stereo not drawn)
inactive: all assays above

O=c1ccn([C@@H]2O[C@H](COP(=O)(O)OP(=O)(O)O)[C@@H](O)[C@H]2O)c(=O)[nH]1
inactive: all assays above

CCC(=O)N1CCN(C(=O)c2ccccc2)CC1
inactive: all assays above

O=c1[nH]c2ccccc2c2ccccc12
inactive: all assays above

O=C(O)CCC(C(=O)O)N1C(=O)c2ccccc2C1=O (stereo not drawn)
inactive: all assays above

N[C@@H](CCC(=O)N[C@H](CSN=O)C(=O)NCC(=O)O)C(=O)O
inactive: all assays above

NC1CONC1=O (stereo not drawn)
inactive: all assays above

NC(C(=O)N[C@@H]1C(=O)N2C(C(=O)O)=C(Cl)CS[C@H]12)c1ccccc1 (stereo partly drawn)
inactive: all assays above

C=C1C[C@@]23CC[C@H]4[C@@](C)(CCC[C@@]4(C)C(=O)O)[C@@H]2CC[C@]1(O)C3
inactive: all assays above

N[C@H]1CONC1=O
inactive: all assays above

CC(C)(C=O)Cc1cc(C(C)(C)C)c(O)c(C(C)(C)C)c1
inactive: all assays above

O=C(O)C1CN(CCCP(=O)(O)O)CCN1 (stereo not drawn)
inactive: all assays above

O=c1[nH]c2cc([N+](=O)[O-])c([N+](=O)[O-])cc2[nH]c1=O
inactive: all assays above

CCCCOc1cc(CC2CNC(=O)N2)ccc1OC (stereo not drawn)
inactive: all assays above

Nc1nc(OCc2ccccc2)c2[nH]cnc2n1
inactive: all assays above

O=C(O)CC1CCCc2ccccc2C1O (stereo not drawn)
inactive: all assays above

CC(C)(C)NCC(O)COc1cccc2[nH]c(=O)[nH]c12 (stereo not drawn)
inactive: all assays above

COc1ccc(C(=O)NCc2cccnc2)cc1C(=O)NCc1cccnc1
inactive: all assays above

NCC(O)(CS(=O)(=O)O)c1ccc(Cl)cc1 (stereo not drawn)
inactive: all assays above

O=[N+]([O-])c1ccc(CSc2ncnc3c2ncn3[C@@H]2O[C@H](CO)C(O)[C@H]2O)cc1 (stereo partly drawn)
inactive: all assays above

NC(=S)c1ccc[n+]([C@@H]2O[C@@H](COP(=O)([O-])OP(=O)(O)OC[C@H]3O[C@@H](n4cnc5c(N)ncnc54)[C@H](OP(=O)(O)O)C3O)C(O)C2O)c1 (stereo partly drawn)
active: [6] 18.8 µM
inactive: all other assays above

CC1C(=O)N(C)C(=O)c2nc[nH]c21 (stereo not drawn)
inactive: all assays above

CC(=O)N[C@@H](Cc1c[nH]c2ccccc12)C(=O)OCc1cc(C(F)(F)F)cc(C(F)(F)F)c1
inactive: all assays above

O=C(O)CCCC[C@@H]1CCSS1
inactive: all assays above

CN=C(N)NCCC[C@H](N)C(=O)O
inactive: all assays above

CCCCCCCCCCCCCCCC(=O)OC(CC(=O)O)C[N+](C)(C)C (stereo not drawn)
inactive: all assays above

CN(C)C(N)=NCCC[C@H](N)C(=O)O
inactive: all assays above
